Assay outcomes deposited in PubChem BioAssay by National Center for Advancing Translational Sciences (NCATS).
Hits are enriched below; roughly 19% of the tested compounds scored in any of these assays.
TDP1 cell noCPT: qHTS for Inhibitors of human tyrosyl-DNA phosphodiesterase 1 (TDP1): qHTS in cells in absence of CPT; DT40 Tdp1-/- hTDP1 cells, no CPT, ATP luminescence, 48 h; Potency, µM (highest dose often 46.2 µM), for inactives: at the top dose activity change, negative = growth inhibition, actives largely listed as inhibitors; actives 15% (n = 420,000); AID 686978, 2013; further: potency means the concentration at half of the fitted maximal effect; nearly all actives have a fitted effect of over 55% in size
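Growth of hTDP1-complemented DT40 Tdp1-knockout cells is measured by ATP luminescence after at least 48 hr compound exposure at 37 °C, with DMSO substituting for the 20 nM CPT used in the parallel screen.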
IL-1B inflam inh: inhibitors of inflammasome signaling (IL-1 beta secretion); actives 4.7% (n = 360,000); activity change, % at 57.5 µM; THP-1 LPS/ATP IL-1B secretion, AlphaLISA, 16 h; active compounds read low; in the data active means activity change below about -50%; inconclusive means mostly about -30% to -49%
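THP-1 cells pretreated 1 hr with compounds (up to 57.5 uM final), then stimulated with LPS (250 ng/mL final) plus ATP (1.25 mM final); secreted IL-1B measured by AlphaLISA after 16 hr, decreased signal indicating inhibition.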
HT1080NT lethal: kills 2HG-producing HT-1080-NT fibrosarcoma cells; HT-1080-NT fibrosarcoma viability, CellTiter-Glo ATP luminescence, 48 h; Potency, µM (doses to about 46.1 µM), without a hit: top-dose activity, negative = less viability, usual class: cytotoxic; actives 1.6% (n = 360,000);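 further: NT is the 2HG producing partner of a matched IDH1 knockdown line; potency means the concentration at half of the fitted maximal effect; 0% = DMSO-treated cells and -100% = media-only wells without cells; nearly all actives have a fitted effect of over 55% in size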
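Toxicity toward the 2HG-producing NT line was scored as %Activity, normalised to DMSO and no-cell wells, from CellTiter-Glo luminescence after 48 hours' treatment.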
TDP1 cell CPT: growth inhibition of DT40 Tdp1-/-;hTDP1 cells with camptothecin (screen for TDP1 inhibitors) | AID 686979 | chicken DT40 Tdp1-/-;hTDP1 cells + 20 nM CPT, ATP luminescence, 48 h | Potency, µM (top dose mostly 46.2 µM), inactives show top-dose activity change, negative = growth inhibition, usual class: inhibitors | actives 12% (n = 420,000); further: potency means the concentration at half of the fitted maximal effect; nearly all actives have a fitted effect of over 55% in size
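Chicken DT40 Tdp1-/- cells stably complemented with human TDP1 were seeded at 400 cells/well in medium containing 20 nM camptothecin, exposed to pin-transferred compounds, and grown at 37 °C for at least 48 hr. Viability was read as ATP luminescence.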
HT1080 IDH1KD tx: toxicity to HT-1080 IDH1 knockdown cells (counter line) | HT-1080 IDH1 knockdown viability, ATP luminescence, 48 h | Potency, µM (doses to about 46.1 µM), inactives show at the highest dose activity, negative = toxicity, hits mostly cytotoxic | actives 2% (n = 360,000) | AID 686971;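 further: potency means the concentration at half of the fitted maximal effect; 0% = DMSO wells and -100% = cell-free medium wells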
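% activity derives from luminescence (CellTiter-Glo), normalised to DMSO and no-cell wells. HT-1080-IDH1KD cells, 750/well, had 48 h compound exposure at 37 °C.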
Numbers without * were called inactive. Unless noted, the call rests on the fitted dose curve; in most records, active means well fitted curve in the direction sought with a large enough effect; inconclusive means small, poorly fitted or top-dose-only effect, or another doubt; inactive means no such curve, though single readings can be large; an effect the other way counts as inactive or inconclusive. Unless noted, on the % scale 0 is the no-effect control and ±100 the full control effect.

For COC(=O)c1ccccc1NC(=O)NC1CCN(Cc2ccccc2)CC1 the results were TDP1 cell noCPT inconclusive, IL-1B inflam inh 1, HT1080NT lethal -5%, TDP1 cell CPT inconclusive and HT1080 IDH1KD tx 0%.
Screening COc1cccc(Cn2c(=O)c(C)nc3cnc(N4CCOCC4)nc32)c1 returned TDP1 cell noCPT -14% and TDP1 cell CPT 10%.
`Cc1ccn2c(Nc3c(C)cccc3C)c(-c3ccsc3)nc2c1` gave TDP1 cell noCPT 23µM* and TDP1 cell CPT 21µM*.
CC[C@]12C(=O)N(C)C[C@H]([C@@H]3C(=O)N(C)C(=O)[C@@H]31)N2C(=O)c1ccc(Cl)c(Cl)c1 was read as TDP1 cell noCPT -3%, IL-1B inflam inh -1, HT1080NT lethal 4%, TDP1 cell CPT -4% and HT1080 IDH1KD tx 14%.
For O=C(COC(=O)c1cnccn1)c1cccc([N+](=O)[O-])c1 the results were TDP1 cell noCPT -14%, IL-1B inflam inh 29, HT1080NT lethal 14%, TDP1 cell CPT -17% and HT1080 IDH1KD tx 11%.
O=C(N/N=C(/CC(=O)c1cccs1)C(F)(F)F)c1ccc(O)cc1 was read as TDP1 cell noCPT -25%, IL-1B inflam inh 29, HT1080NT lethal -12%, TDP1 cell CPT 22% and HT1080 IDH1KD tx -21%.
`CC(C)C[C@H]1CNC(=S)N1C[C@H]1CCCN1C[C@H](CC(C)C)N1C[C@H](CC(C)C)N(CCc2ccccc2)C1=S` gave TDP1 cell noCPT 26µM*, IL-1B inflam inh -16, HT1080NT lethal -21%, TDP1 cell CPT inconclusive and HT1080 IDH1KD tx inconclusive.
Screening Cc1cccc(N2CCN(C(=O)C3CC(=O)N(C4CCCC4)C3)CC2)c1C (stereo not given) returned TDP1 cell noCPT 23µM*, IL-1B inflam inh -2, HT1080NT lethal 11%, TDP1 cell CPT 18µM* and HT1080 IDH1KD tx -8%.
CC(OC(=O)/C=C/c1ccco1)C(=O)Nc1cccc([N+](=O)[O-])c1 (stereo not given) was read as TDP1 cell noCPT 18µM*, IL-1B inflam inh 18, HT1080NT lethal 4%, TDP1 cell CPT 18µM* and HT1080 IDH1KD tx 2%.
Screening O=C(O)c1ccc(Nc2c3ccccc3nc3ccccc23)cc1 returned TDP1 cell noCPT 2.1µM*, IL-1B inflam inh -13, HT1080NT lethal -18%, TDP1 cell CPT 1.3µM* and HT1080 IDH1KD tx -14%.
`CCC(c1nnnn1-c1ccc(OC)cc1)N1CCN(C/C=C/c2ccccc2)CC1` (stereo not given) gave TDP1 cell noCPT inconclusive, IL-1B inflam inh inconclusive, HT1080NT lethal -17%, TDP1 cell CPT 21µM* and HT1080 IDH1KD tx -14%.
Screening CC(C)(C)c1ccc(S(=O)(=O)N2CCC(Oc3ccc(-n4cnnn4)cc3)CC2)cc1 returned TDP1 cell noCPT 10µM* and TDP1 cell CPT inconclusive.
Screening Cc1ccc(Cn2c(C)c3cnn(CC(=O)N4CCN(c5ccc(F)cc5)CC4)c(=O)c3c2C)cc1 returned TDP1 cell noCPT 12µM* and TDP1 cell CPT 10µM*.
CCCN(C(=O)COC(=O)CNC(=O)c1ccc2ccccc2c1)c1c(N)n(Cc2ccccc2)c(=O)[nH]c1=O was read as TDP1 cell noCPT -7%, IL-1B inflam inh 36, HT1080NT lethal 4%, TDP1 cell CPT 20% and HT1080 IDH1KD tx 8%.
`CCOc1ccc(-c2c(C(=O)N/N=C/c3cccnc3)nnn2-c2nonc2N)cc1` gave TDP1 cell noCPT 0%, IL-1B inflam inh 8, HT1080NT lethal -15%, TDP1 cell CPT -19% and HT1080 IDH1KD tx -10%.
Cc1cccc(NC(=S)NNC(=O)COc2ccc(Cl)cc2Cl)c1 was read as TDP1 cell noCPT -14%, IL-1B inflam inh 24, HT1080NT lethal -1%, TDP1 cell CPT 7% and HT1080 IDH1KD tx -2%.
